According to PubChem BioAssay AID1159580 (chemical genetic matrix, 2015):
Values joined by “and” are separate entries in the source; they are usually repeats but may differ in a detail not shown here. Identical values can stand only once. Out of some 5,500 compounds screened, about 2,000 (36%) were called active. Inconclusive results (about 18%) are left out. Rule as the data show it: active = normalized growth mostly below about 0.91 (no sharp cut-off); inconclusive = no clear call, values can overlap the other calls; inactive = mostly above about 0.92. The list shows a part of the results.

Test: chemical genetic growth profiling, strain panel (AID 1159580);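 also: tested at 20 µM; growth read once vehicle control cultures reached saturation at 30 °C; 1 = growth at the plate median or of vehicle wells; lower values mean less growth of the strain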
Details: S. cerevisiae deletion strains, growth OD

Measured: normalized growth

CO[C@@H]1[C@@H](O[C@@H]2O[C@H](C)[C@@H](O[C@H]3C[C@@](C)(O)[C@H](O)[C@H](C)O3)[C@H](N(C)C)[C@H]2O)[C@@H](CC=O)C[C@@H](C)[C@@H](O[C@H]2CC[C@H](N(C)C)[C@@H](C)O2)/C=C/C=C/C[C@H](C)OC(=O)C[C@H]1O
inactive: locus YAL021C, strain ccr4, active compounds read low 1.02 | locus YAL026C, strain drs2, active compounds read low 1.01 | locus YAL030W, strain snc1, active compounds read low 0.997 | locus YBL061C, strain skt5, active compounds read low 1.02 | locus YBR009C, strain hhf1, active compounds read low 1.01 | locus YBR021W, strain FUR4, active compounds read low 1.03 | locus YBR023C, strain chs3, active compounds read low 1.01 | locus YBR171W, strain sec66, active compounds read low 1.02 | locus YBR229C, strain ROT2, active compounds read low 1.02 | locus YBR231C, strain swc5, active compounds read low 1.02 | locus YBR279W, strain paf1, active compounds read low 1.03 | locus YCL011C, strain gbp2, active compounds read low 1.01 | locus YCL016C, strain dcc1, active compounds read low 1.01 | locus YCL029C, strain bik1, active compounds read low 1 | locus YCL061C, strain MRC1, active compounds read low 1.01 | locus YCL069W, strain vba3, active compounds read low 1.01 | locus YCR088W, strain abp1, active compounds read low 1.02 | locus YDL005C, strain med2, active compounds read low 1.01 | locus YDL035C, strain GPR1, active compounds read low 1 | locus YDL040C, strain nat1, active compounds read low 1.02 | locus YDL074C, strain BRE1, active compounds read low 1.04 | locus YDL101C, strain DUN1, active compounds read low 1.01 | locus YDL185W, strain tfp1, active compounds read low 0.976 | locus YDL192W, strain arf1, active compounds read low 0.998 | locus YDR001C, strain nth1, active compounds read low 1.01 | locus YDR069C, strain doa4, active compounds read low 1 | locus YDR101C, strain arx1, active compounds read low 1.02 | locus YDR137W, strain rgp1, active compounds read low 1.02 | locus YDR150W, strain NUM1, active compounds read low 1.02 | locus YDR159W, strain sac3, active compounds read low 1.01 | locus YDR162C, strain NBP2, active compounds read low 1.01 | locus YDR195W, strain ref2 1 | locus YDR297W, strain sur2, active compounds read low 1.01 | locus YDR318W, strain mcm21, active compounds read low 0.996 | locus YDR334W, strain swr1, active compounds read low 1.03 | locus YDR335W, strain msn5, active compounds read low 1.01 | locus YDR388W, active compounds read low 1 | locus YDR392W, strain spt3, active compounds read low 1.02 | locus YDR502C, strain sam2, active compounds read low 0.989 | locus YEL003W, strain gim4, active compounds read low 1.01 | locus YEL037C, strain rad23, active compounds read low 1.01 | locus YEL061C, strain CIN8 (second series), active compounds read low 1.01 | locus YEL061C, strain CIN8, active compounds read low 1.01 | locus YER015W, strain faa2, active compounds read low 1 | locus YER016W, strain bim1, active compounds read low 1.01 | locus YER110C, active compounds read low 0.967 | locus YER111C, strain swi4, active compounds read low 1.01 | locus YER155C, strain BEM2 (second series), active compounds read low 1.02 | locus YER155C, strain BEM2, active compounds read low 1.01 | locus YER167W, strain BCK2, active compounds read low 1.02 | locus YFR010W, strain ubp6, active compounds read low 1.02 | locus YGL078C, strain dbp3, active compounds read low 0.982 | locus YGL086W, strain mad1, active compounds read low 0.994 | locus YGL167C, strain pmr1, active compounds read low 1.01 | locus YGL173C, strain kem1, active compounds read low 1.01 | locus YGL227W, strain vid30, active compounds read low 1.02 | locus YGL240W, strain doc1, active compounds read low 0.999 | locus YGL248W, strain PDE1, active compounds read low 1.02 | locus YGL253W, strain hxk2, active compounds read low 1.01 | locus YGR078C, strain PAC10, active compounds read low 1.01 | locus YGR135W, strain pre9, active compounds read low 0.955 | locus YGR229C, strain SMI1, active compounds read low 1.03 | locus YGR252W, strain gcn5, active compounds read low 0.95 | locus YHR013C, strain ard1, active compounds read low 1.03 | locus YHR027C, strain rpn1, active compounds read low 1.01 | locus YHR030C, strain SLT2, active compounds read low 1.02 and 0.972 | locus YHR079C, strain IRE1 (second series), active compounds read low 1 | locus YHR079C, strain IRE1, active compounds read low 0.961 | locus YHR094C, strain hxt1, active compounds read low 1 | locus YHR129C, strain ARP1, active compounds read low 1.02 | locus YHR142W, strain chs7, active compounds read low 1 | locus YHR200W, strain rpn10, active compounds read low 0.984 | locus YIL066C, strain RNR3, active compounds read low 1.03 | locus YIL073C, strain SPO22, active compounds read low 0.928 | locus YIL125W, strain kgd1, active compounds read low 0.997 | locus YIR030C, strain dcg1, active compounds read low 1 | locus YJL092W, strain hpr5, active compounds read low 1.01 | locus YJL095W, strain BCK1 (second series), active compounds read low 1.01 | locus YJL095W, strain BCK1, active compounds read low 1.01 and 0.969 | locus YJL115W, strain asf1, active compounds read low 1.02 | locus YJL129C, strain trk1, active compounds read low 1 | locus YJL134W, strain LCB3, active compounds read low 1.01 | locus YJL154C, strain vps35, active compounds read low 1.02 | locus YJL164C, strain tpk1, active compounds read low 1 | locus YJL166W, strain qcr8, active compounds read low 1.02 | locus YJL168C, strain set2, active compounds read low 0.979 | locus YJL187C, strain SWE1 (second series), active compounds read low 1.02 | locus YJL187C, strain SWE1, active compounds read low 1.01 | locus YJR043C, strain POL32, active compounds read low 1 | locus YJR066W, strain TOR1, active compounds read low 0.922 | locus YJR075W, strain HOC1, active compounds read low 0.991 | locus YKL009W, strain mrt4, active compounds read low 0.969 | locus YKL068W, active compounds read low 1.02 | locus YKL085W, strain MDH1 (second series), active compounds read low 1.01 | locus YKL085W, strain MDH1, active compounds read low 1.01 | locus YKL160W, strain elf1, active compounds read low 1.02 | locus YKR001C, strain vps1, active compounds read low 0.982 | locus YKR026C, strain gcn3, active compounds read low 1.02 | locus YKR091W, strain srl3, active compounds read low 1.01 | locus YLL001W, strain dnm1, active compounds read low 1.01 | locus YLL026W, active compounds read low 1.01 | locus YLL041C, strain sdh2, active compounds read low 1.01 | locus YLR027C, strain aat2, active compounds read low 1.01 | locus YLR039C, strain RIC1, active compounds read low 0.943 | locus YLR058C, strain SHM2, active compounds read low 1.02 | locus YLR102C, strain apc9, active compounds read low 0.997 | locus YLR113W, strain HOG1, active compounds read low 0.965 | locus YLR221C, strain rsa3, active compounds read low 1 | locus YLR258W, strain gsy2, active compounds read low 1.01 | locus YLR262C, strain YPT6 (second series), active compounds read low 1.02 | locus YLR262C, strain YPT6, active compounds read low 0.989 | locus YLR268W, strain sec22, active compounds read low 0.996 | locus YLR320W, strain mms22, active compounds read low 1.02 | locus YLR330W, strain CHS5, active compounds read low 1.01 | locus YLR342W, strain FKS1 (second series), active compounds read low 0.999 | locus YLR342W, strain FKS1, active compounds read low 1.02 | locus YLR357W, strain rsc2, active compounds read low 1.02 | locus YLR370C, strain arc18, active compounds read low 1.01 | locus YLR371W, strain rom2, active compounds read low 1 | locus YLR384C, strain iki3, active compounds read low 1.03 | locus YLR418C, strain cdc73, active compounds read low 0.967 | locus YML016C, strain PPZ1, active compounds read low 1.01 | locus YML032C, strain rad52, active compounds read low 0.955 | locus YML120C, strain ndi1, active compounds read low 1.01 | locus YML124C, strain tub3, active compounds read low 1 | locus YMR058W, strain fet3, active compounds read low 1.02 | locus YMR078C, strain ctf18, active compounds read low 0.993 | locus YMR125W, strain sto1, active compounds read low 1.01 | locus YMR129W, active compounds read low 1.02 | locus YMR205C, strain PFK2, active compounds read low 1.03 | locus YMR223W, strain ubp8, active compounds read low 0.975 | locus YMR231W, strain pep5, active compounds read low 1 | locus YMR263W, strain SAP30, active compounds read low 1.01 | locus YMR307W, strain GAS1, active compounds read low 0.959 | locus YNL067W, strain RPL9B, active compounds read low 1.01 | locus YNL071W, strain lat1, active compounds read low 1 | locus YNL153C, strain GIM3, active compounds read low 1.01 | locus YNL183C, strain NPR1, active compounds read low 0.921 | locus YNL209W, strain ssb2, active compounds read low 1.02 | locus YNL233W, strain BNI4, active compounds read low 1 | locus YNL248C, strain rpa49, active compounds read low 1.01 | locus YNL250W, strain rad50, active compounds read low 0.989 | locus YNL271C, strain bni1, active compounds read low 1 | locus YNL298W, strain CLA4, active compounds read low 0.997 | locus YNL307C, strain MCK1, active compounds read low 0.993 | locus YNL322C, strain KRE1 (second series), active compounds read low 1.01 | locus YNL322C, strain KRE1, active compounds read low 1.02 | locus YNR049C, strain mso1, active compounds read low 1.02 | locus YNR052C, strain pop2, active compounds read low 0.996 | locus YOL012C, strain htz1 0.441 | locus YOL147C, strain pex11, active compounds read low 0.991 | locus YOR001W, strain rrp6, active compounds read low 0.998 | locus YOR061W, strain CKA2, active compounds read low 1.01 | locus YOR069W, strain VPS5, active compounds read low 1.01 | locus YOR070C, strain gyp1, active compounds read low 1.01 | locus YOR080W, strain dia2, active compounds read low 1.01 | locus YOR083W, strain WHI5, active compounds read low 1.02 | locus YOR106W, strain vam3, active compounds read low 1.03 | locus YOR136W, strain idh2, active compounds read low 1 | locus YOR144C, strain elg1, active compounds read low 0.992 | locus YOR184W, strain ser1, active compounds read low 0.967 | locus YOR231W, strain MKK1, active compounds read low 0.973 | locus YOR265W, strain rbl2, active compounds read low 1.01 | locus YOR270C, strain vph1, active compounds read low 0.997 | locus YOR290C, strain snf2, active compounds read low 1 | locus YOR316C, strain cot1, active compounds read low 1.01 | locus YPL051W, strain arl3, active compounds read low 1.01 | locus YPL055C, strain LGE1, active compounds read low 1.03 | locus YPL078C, strain atp4, active compounds read low 1.01 | locus YPL106C, strain sse1, active compounds read low 1.04 | locus YPL240C, strain hsp82, active compounds read low 1.01 | locus YPL256C, strain CLN2, active compounds read low 1 | locus YPR119W, strain clb2, active compounds read low 0.994 | locus YPR141C, strain kar3, active compounds read low 1.02 | locus YPR163C, strain tif3, active compounds read low 1.01 | locus YPR167C, strain met16, active compounds read low 1 | strain wtn01, active compounds read low 0.989
